Source: PubChem BioAssay (NCATS)
Where “and” joins values, the source holds several entries; their conditions need not be identical. Identical values can stand only once. Inconclusive results are not listed. Calls of active or inactive are those of the source. Unless noted, the call rests on the fitted dose curve; in most records, active means well fitted curve in the direction sought with a large enough effect; inconclusive means small, poorly fitted or top-dose-only effect, or another doubt; inactive means no such curve, though single readings can be large; an effect the other way counts as inactive or inconclusive.

How the values were obtained:
[1] = Cell Viability - BJ (AID 421; calls by dose curve;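 further: potency means the concentration at half of the fitted maximal effect; cells exposed to compound for 40 hours at 37 °C before readout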); settings: BJ fibroblast viability, qHTS
Method in brief: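 Luminescent ATP signal (CellTiter-Glo, 20 min at room temperature) served as the read-out of viable BJ cells after 40 hours of compound treatment. Responses were scaled between DMSO and 100 uM tamoxifen, and AC50 values were obtained by Hill modeling.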

[2] = Cell Viability - MRC5 (AID 434; calls by dose curve;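 further: potency means the concentration at half of the fitted maximal effect; cells exposed to compound for 40 hours at 37 °C; potency reflects cytotoxicity seen as loss of intracellular ATP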); settings: MRC5 lung fibroblast viability, qHTS
Method in brief: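 qHTS cytotoxicity in human lung fibroblast MRC5 cells; 40 hr treatment, 37 °C; cellular ATP by luciferase luminescence; DMSO = 0%, 100 uM tamoxifen = 100% inhibition; Hill-fit AC50.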

[3] = Cellular Toxicity (caspase-3) HepG2 (AID 654); settings: HepG2 caspase-3 activation, luminescence; series mostly up to 92.2 µM;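 further: cells exposed to compound for 16 hours before reading; 0% = DMSO alone and 100% = caspase signal from 100 µM tamoxifen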
Method in brief: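 Cells plated 5 hr at 37 °C, compound added, incubated 16 hr at 37 °C. Caspase-Glo 3/7 reagent followed, 20 min at room temperature, then luminescence read. Activation scored as signal increase; AC50 from Hill fit.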

[4] = Cellular Toxicity (caspase-3) Jurkat (AID 655); settings: Jurkat caspase-3 activation, luminescence; caspase-3 activation: at 92.2 µM (top of the series), DMSO = 0%, tamoxifen = 100%;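 further: cells exposed to compound for 16 h at 37 °C before reading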
Method in brief: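 Jurkat cells (5000/well) in complete medium were treated with compounds for 16 hr at 37 °C, then Caspase-Glo 3/7 luminescence was read after 20 min at room temperature. Data normalized to DMSO (basal) and 100 uM tamoxifen (100%); AC50 from Hill fit.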

[5] = Cellular Toxicity (caspase-3) SHSY5Y (AID 657); settings: SH-SY5Y caspase-3 activation; series mostly up to 91.7 µM
Method in brief: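 SH-SY5Y human neuroblastoma cells (1500/well) were treated with compounds for 16 h at 37 °C, then Caspase-Glo 3/7 luminescence was read after 1 h at room temperature. Data normalized to DMSO and 10 uM staurosporine; AC50 from Hill fits.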

[6] = Cellular Toxicity (caspase-3) BJ (AID 658); settings: BJ fibroblasts, luminescence; Potency: caspase-3 activation; series mostly up to 91.7 µM
Method in brief: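 Readout: Caspase-Glo 3/7 luminescence increase in BJ cells after 16 hr treatment at 37 °C. Staurosporine and tamoxifen served as positive controls; AC50 values came from Hill modelling of data normalized to DMSO and 10 uM staurosporine.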

[7] = Cellular Toxicity (caspase-3) MRC-5 (AID 659); settings: MRC-5 cells, luminescence, normalized: DMSO 0%, 10 µM staurosporine 100%; series mostly up to 91.7 µM
Method in brief: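 Concentration-dependent caspase 3/7 activation is measured in human normal lung fibroblasts (MRC-5) following 16-hour treatment. AC50 values come from standard Hill-equation modeling of luminescence normalized to DMSO and 10 uM staurosporine.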

[8] = Cellular Toxicity (caspase-3) Mesangial (AID 660); settings: mesangial cells, normalized: DMSO 0%, 100 µM tamoxifen 100%; series mostly up to 91.7 µM;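 further: combined caspase 3 and 7 activity read by Caspase-Glo luminescence; cells exposed to compound for 16 h before the caspase read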
Method in brief: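 Mesangial cells, 1000/well, 5 h settle at 37 °C; compound 16 h, 37 °C; Caspase-Glo 3/7 reagent 20 min RT; luminescence. Norm.: DMSO = 0%, tamoxifen 100 uM = 100%. AC50, Hill fit.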

[9] = Cellular Toxicity (caspase-3) SK-N-SH (AID 661); settings: SK-N-SH caspase-3 activation, qHTS, DMSO as zero, staurosporine as full; series mostly up to 91.7 µM
Method in brief: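 Human neuroblastoma SK-N-SH, 1500 cells/well, 5 hr pre-incubation, then compound 16 hr, 37 °C. Caspase-Glo 3/7 reagent, 1 hr RT, luminescence. Norm. to DMSO/10 uM staurosporine; Hill-fit AC50.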

[10] = Cellular Toxicity (caspase-3) Hek293 (AID 664); settings: HEK293 caspase-3 activation, DMSO = 0%, 100 µM tamoxifen = 100%; at 92.2 µM (top of the series);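 further: cells exposed to compound for 16 h at 37 °C before readout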
Method in brief: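 Cells plated, 5 hr at 37 °C; compounds added; 16 hr at 37 °C; Caspase-Glo 3/7 reagent, 20 min RT; luminescence read. Activation expressed relative to DMSO and 100 uM tamoxifen, AC50 by Hill model.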

[11] = Cellular Toxicity (caspase-3) Renal Proximal Tubule (AID 667); settings: renal proximal tubule cells, primary cells freshly taken from rat; Potency: caspase-3 activation; series mostly up to 91.7 µM;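 further: cells exposed to compound for 16 hours at 37 °C before detection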
Method in brief: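 Primary rat proximal tubule cells, 1000/well, 5 h plating at 37 °C, then compound 16 h at 37 °C. Caspase-Glo 3/7 reagent, 1 h RT, luminescence. Normalized to DMSO (basal) and 10 uM staurosporine (100%); Hill-fit AC50.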

[12] = MultiTox-Fluor Cytotoxicity Assay - LYMP1-001 - Dead Cells (AID 946); settings: LYMP1-001 lymphoblastoid cells, dead-cell protease fluorescence; series mostly up to 92.2 µM;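 further: 0% = DMSO and 100% = tetraoctylammonium bromide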
Method in brief: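 AC50 from Hill fit of concentration-response; data normalized to DMSO (basal) and 15 uM tetraoctylammonium bromide (100%). LYMP1-001 lymphoblastoid cells, 2500/well, 16 hr compound at 37 C; dead-cell protease fluorescence, Ex/Em 485/520.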

[13] = Cell Viability - LYMP1-002 - Assay at 16 hr (AID 948); settings: LYMP1-002 lymphoblastoid cell viability; series mostly up to 92.2 µM;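 further: 0% = DMSO alone and full effect = 92 µM tetraoctylammonium bromide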
Method in brief: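 Human lymphoblastoid cells (LYMP1-002), 2500/well, were preincubated 5 hr at 37 C, then exposed to compounds for 16 hr at 37 C in complete medium. Cellular ATP was read by CellTiter-Glo luminescence after 30 min at room temperature; AC50 from Hill fits.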

[14] = MultiTox-Fluor Cytotoxicity Assay - LYMP1-002 - Live Cells (AID 955); settings: LYMP1-002 lymphoblastoid live-cell protease fluorescence viability; series mostly up to 46.1 µM; further: on the % scale 0 is the no-effect control and ±100 the full control effect
Method in brief: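 Read-out is live-cell protease activity (cell-permeant GF-AFC substrate, fluorescence Ex/Em=405/510), where a decrease indicates acute toxicity. Human lymphoblastoid cells were treated 16 hours at 37 C in a concentration series, and AC50 values came from standard Hill modelling.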

[15] = Cell Viability - LYMP1-003 - Assay at 24 hr (AID 963); settings: LYMP1-003 lymphoblastoid cell viability; series mostly up to 92.2 µM;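 further: plate controls were DMSO only for no effect and tetraoctylammonium bromide positive control for full effect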
Method in brief: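 Cells seeded at 2500/well, 5 hr at 37 C; compounds added; 24 hr at 37 C; CellTiter-Glo added, 30 min room temperature; luminescence read. Decrease in ATP taken as cytotoxicity, AC50 from Hill modelling.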

[16] = Cell Viability - LYMP2-026 (AID 989); settings: LYMP2-026 lymphoblastoid cell viability, qHTS; series mostly up to 92.2 µM;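 further: cells exposed to compound for 24 h at 37 °C; on the % scale 0 is the no-effect control and ±100 the full control effect; nearly all actives have a fitted effect of over 50% in size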
Method in brief: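 Luminescent ATP signal (CellTiter-Glo, 30 min room temperature) measures viable lymphoblastoid cells after 24 hr compound treatment at 37 C. Decreased ATP reflects acute toxicity; AC50 values come from Hill-equation modeling.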

[17] = Cell Viability - LYMP1-002 - Assay at 24 hr (AID 993); settings: LYMP1-002 lymphoblastoid cells viability; series mostly up to 92.2 µM; further: on the % scale 0 is the no-effect control and ±100 the full control effect
Method in brief: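 Cells plated 2500/well, 5 hr 37 C; compounds added, 24 hr 37 C; CellTiter-Glo added, 30 min RT; luminescence read. Tetraoctylammonium bromide positive control. Hill-equation AC50.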

[18] = qHTS Assay for Identification of Small Molecule Inducers of Hypoxia Response (AID 2120; active means well fitted curve in the direction sought with a large enough effect in the signal ratio, with a control signal flat, not every such curve was filed as active; the % refers to the signal ratio; further: 0% is about no effect); settings: hypoxia response reporter cells, beta-lactamase ratio readout; series mostly up to 104 µM
Method in brief: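 ME-180 HRE-bla cells plated in Opti-MEM/0.5% dialyzed FBS, rested 4-5 h, then dosed with compound titrations by pin tool. After 17 h at 37 degrees C, CCF4 dye loaded 2.5 h at RT; 460/530 nm ratio gave %Activity and AC50.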

[19] = molecular target: Peroxisome proliferator-activated receptor alpha (Homo sapiens) (UniProt Q07869); experiment: qHTS assay for small molecule agonists of the peroxisome proliferator-activated receptor alpha (PPARalpha) signaling pathway (AID 651778); settings: PathHunter PPARalpha complementation, chemiluminescence, 6 h; max response: hits give high values; further: % of control where 0% means no effect
Method in brief: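 Chemiluminescence from complemented enzyme reported PPARalpha activation in cells after 6 hr of compound treatment at 37 C. The detection reagent was incubated for 60 min at room temperature, and compounds were scored as agonists.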

[20] = qHTS assay for cell viability of the p53RE-bla HCT-116 cell line (AID 743292); settings: p53RE-bla HCT-116 viability, ATP luminescence, 16 h; series mostly up to 95 µM; further: on the % scale 0 is the no-effect control and ±100 the full control effect; nearly all actives have a fitted effect of over 55% in size
Method in brief: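 Viability of compound-treated p53RE-bla HCT-116 cells is taken from ATP-dependent luciferase luminescence. Treatment lasts 16 h at 37 C after a 5 h settling period; detection follows 30 min at room temperature.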

Peroxisome proliferator-activated receptor alpha (Homo sapiens), sequence (Q07869 whole entry, looked up): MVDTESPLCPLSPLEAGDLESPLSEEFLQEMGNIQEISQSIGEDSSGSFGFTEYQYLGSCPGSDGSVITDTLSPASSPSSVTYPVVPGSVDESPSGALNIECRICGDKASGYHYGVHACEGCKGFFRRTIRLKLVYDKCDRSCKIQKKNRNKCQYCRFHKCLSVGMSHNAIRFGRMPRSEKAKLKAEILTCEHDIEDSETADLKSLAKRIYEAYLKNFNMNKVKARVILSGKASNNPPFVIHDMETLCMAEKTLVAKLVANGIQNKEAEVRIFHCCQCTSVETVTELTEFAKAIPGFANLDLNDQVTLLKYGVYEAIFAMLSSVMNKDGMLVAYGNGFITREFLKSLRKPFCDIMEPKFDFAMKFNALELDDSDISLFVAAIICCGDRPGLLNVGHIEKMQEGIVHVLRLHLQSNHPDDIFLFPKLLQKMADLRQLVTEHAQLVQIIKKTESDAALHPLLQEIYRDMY

CCc1ccc(C(c2ccc(CC)cc2)C(Cl)Cl)cc1
inactive: Potency [1] > 92 µM | Potency [2] > 92 µM | Potency [3] | Potency [4] | Potency [5] | Potency [6] | outcome [7] | outcome [8] | outcome [9] | caspase-3 activation [10] 1.15% | Potency [11] | Potency [12] | Potency [13] | outcome [14] | Potency [15] | Potency [16] | Potency [17] | Potency [18] | max response [19] -1.02% | Potency [20]

O=CC(=O)c1ccccc1
inactive: Potency [1] > 92 µM | Potency [2] > 92 µM | Potency [3] | Potency [4] | Potency [5] | Potency [6] | outcome [7] | outcome [8] | outcome [9] | caspase-3 activation [10] 3.78% | Potency [11] | Potency [12] | Potency [13] | outcome [14] | Potency [15] | Potency [17] | Potency [18] | max response [19] -2.48% | Potency [20]

CCCCNCC
inactive: Potency [1] > 92 µM | Potency [2] > 92 µM | Potency [3] | Potency [4] | Potency [5] | Potency [6] | outcome [7] | outcome [8] | outcome [9] | caspase-3 activation [10] -0.76% | Potency [11] | Potency [12] | Potency [13] | outcome [14] | Potency [15] | Potency [16] | Potency [17] | Potency [18] | max response [19] -6.73% | Potency [20]

O=[N+]([O-])c1cccc(I)c1
inactive: Potency [1] > 92 µM | Potency [2] > 92 µM | Potency [3] | Potency [4] | Potency [5] | Potency [6] | outcome [7] | outcome [8] | outcome [9] | caspase-3 activation [10] -1.61% | Potency [11] | Potency [12] | Potency [13] | outcome [14] | Potency [15] | Potency [16] | Potency [17] | Potency [18] | max response [19] -0.601% | Potency [20]

CCCC(=O)OC(=O)CCC
inactive: Potency [1] > 92 µM | Potency [2] > 92 µM | Potency [3] | Potency [4] | Potency [5] | Potency [6] | outcome [7] | outcome [8] | outcome [9] | caspase-3 activation [10] 0.516% | Potency [11] | Potency [12] | Potency [13] | outcome [14] | Potency [15] | Potency [16] | Potency [17] | Potency [18] | max response [19] -9.39% and -1.32% | Potency [20]

C[Si](C)(C)Cl
inactive: Potency [1] > 92 µM | Potency [2] > 92 µM | Potency [3] | Potency [4] | Potency [5] | Potency [6] | outcome [7] | outcome [8] | outcome [9] | caspase-3 activation [10] 1.84% | Potency [11] | Potency [12] | Potency [13] | outcome [14] | Potency [15] | Potency [16] | Potency [17] | Potency [18] | max response [19] -1.44% | Potency [20]
